Screens as filed in PubChem BioAssay.
Shown are actives, neighbours in structure and some others; about 4.2% of the full set was active somewhere.
DAX1 StAR inh – DAX1 (NR0B1) inhibitors on StAR promoter, primary screen, cell-based, luminescence, SF-1 (NR5A1), full-length DAX-1; inhibition, % at 6.8 µM; AID 652010, 2013; HEK293T StAR-luciferase reporter, SF-1/DAX-1 repression relief; 1.1% of 370,000 active;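 active means inhibition above the mean over all tested compounds plus 3 SD, cut at about 3.6% in these data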;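 further: 0% = DAX-1 cells with DMSO and 100% = cells lacking DAX-1 with DMSO; higher inhibition means more luminescence from relief of DAX-1 repression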
Wnt bcat act – Wnt/beta-catenin pathway activators, primary screen, cell-based, plate reader, single point; 1.2% of 300,000 active; AID 743398, 2014; Wnt/beta-catenin reporter cell assay, activator; activation, % at 9.35 µM; in the data active means activation above about 30%, passing the limit was not always enough; inconclusive means no clear call, values can overlap the other calls;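 further: 0% = neutral control wells and 100% = positive control wells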
hgDAF-12 ag – H. glycines DAF-12 receptor agonists, primary screen, cell-based, luminescence, HEK293, GAL4 fusion, UAS-luciferase. HEK293 GAL4-hgDAF12 UAS-luciferase reporter, agonist luminescence; normalized to butyrate control. activation, % at 6.8 µM. 1.8% of 370,000 active. AID 687014, 2013;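 active means activation above a cutoff set at the mean of all screened compounds plus 3 SD, cut at about 10% in these data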;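 further: 0% = DMSO wells and 100% = sodium butyrate wells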
ssDAF12 agonist – S. stercoralis DAF-12 nuclear receptor activators, primary screen, cell-based, luminescence, HEK293, GRIP1 co-expression, lit1-tk-luc. AID 652126, 2013. HEK293 ssDAF-12/GRIP1 lit1-tk-luc reporter; % of 3 µM dafachronic acid response. Nuclear hormone receptor DAF-12 (Strongyloides stercoralis). 1% of 370,000 active. activation, % at 6.8 µM;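 active means activation above the mean over all tested compounds plus 3 SD, cut at about 0.9% in these data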;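 further: 0% = DMSO-only wells and 100% = 3 µM delta7-dafachronic acid wells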
esBAF inh – Bmi1 luciferase reporter increase in mESCs, primary screen, esBAF inhibitor project, mouse ES cells, Bmi1 luciferase knock-in, single point; AID 602393, 2012; reporter increase, % at 12.5 µM; 2% of 350,000 active; 24 h; 100% = twice the neutral-well signal; in the data active means activation above about 40%; inconclusive means no clear call, values can overlap the other calls;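 further: 0% = median of the plate's neutral control wells and 100% = double that signal; a rise in the Bmi1 reporter signal indicates esBAF inhibition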
hcDAF12 agonist – H. contortus DAF-12 nuclear receptor activators, primary screen, cell-based, luminescence, HEK293, lit1-tk-luc reporter; activation, % at 6.8 µM; 1.4% of 370,000 active; HEK293 hcDAF-12 lit1-tk-luc reporter; 0% DMSO, 100% Δ7-dafachronic acid; AID 652067, 2013;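 active means activation above the mean of all tested compounds plus 3 SD, cut at about 5.5% in these data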;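 further: 100% = response to 3 µM Δ7-dafachronic acid high control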
* hit, by the source's call; ? = inconclusive; · = no result shown.

SMILES	DAX1 StAR inh	Wnt bcat act	hgDAF-12 ag	ssDAF12 agonist	esBAF inh	hcDAF12 agonist
O=C(N/N=C/c1cc(Br)c(O)c(Br)c1O)c1ccc2c(c1)OCCO2	0	9	1	-1	43*	0
CC(NC(=O)COC(=O)C1(C)CC1(Cl)Cl)c1ccccc1 (stereo unspecified)	3.6*	4	0	-1	-6	-1
O=C(c1cc(=O)[nH]c2ccccc12)N1CCN(c2ccc([N+](=O)[O-])cc2)CC1	-1	39*	3	-2	-2	1
Clc1ccc(CSc2nnc(-c3ccccn3)n2Cc2cccs2)cc1Cl	4.2*	0	1	0	4	1
CCc1cc(C(=O)Cc2nc3ccccc3[nH]2)c(O)cc1O	0	34*	8	0	47*	0
O=C(NCCc1ccc(F)cc1)c1cccc(NC(=O)c2ccccc2)c1	0	5	-3	-1	65*	-2
Cc1nnc(SCc2ccc3c(c2)OCO3)s1	0	·	5	-1	51*	0
CCOC(=O)c1cnc(SCc2cccc(C)c2)nc1N	0	40*	5	-1	·	0
COc1cccc(-c2cc(C(=O)NCc3cccs3)no2)c1	2	3	13*	0	72*	2
CCN(CC(=O)Nc1c(F)cccc1F)C(=O)c1cc(C)nc2ccccc12	-1	-2	0	1.0*	·	2
O=C(c1ccc2c(c1)OCO2)N1CCc2ccccc2C1	1	23	6	0	45*	2
CCC1CCC/C1=N\NC(=O)c1ccccc1Cl (stereo unspecified)	0	20	3	0	·	0
CN(C)c1ccc(/C=N/NC(=O)c2ccnn2C)cc1	2	14	9	-1	·	1
CCS(=O)(=O)N1CCN(Cc2ccccc2OC)CC1	1	·	-1	1.2*	4	1
O=C(NN=Cc1ccccc1Cl)c1cccc2ccccc12	0	0	1	0	·	1
O=C(C[C@@H]1CC[C@H](NC(=O)c2ccc3c(c2)OCO3)[C@H](CO)O1)NCc1ccc(Cl)cc1	·	·	·	·	-2	·
Cn1cnc(S(=O)(=O)N2CCCCN3[C@H](CO)[C@@H](c4ccc(-c5cccc(F)c5)cc4)[C@@H]3C2)c1	·	·	·	·	-7	·
O=[N+]([O-])c1cccc(N=Cc2sc3ccccc3c2O)c1	1	0	1	-1	·	1
COc1ccc(-c2nc3ccccn3c2C=O)cc1	1	·	10	0	·	5.7*
O=C(CCS(=O)(=O)c1ccccc1)Nc1cccc(-c2nc3ccccc3s2)c1	2	·	5	-2	40	3
COc1cc(/C=C(/C#N)C(=O)Nc2ccccc2)c(Br)cc1OCc1ccc(C(=O)O)cc1	1	13	1	-1	8	1
Cc1ccc2nc(-c3cccc(N)c3)[nH]c2c1	4	16	10	0	·	5
N/C(=N\OC(=O)Cc1ccccc1[N+](=O)[O-])c1ccccn1	0	-1	0	-2	·	0
COc1ccc(Nc2ncnc3ccccc23)cc1	1	18	9	-1	29	1
C[C@H](CO)N1C[C@H](C)[C@H](CN(C)C(=O)CC2CC2)Oc2ncc(C#CC3(O)CCCC3)cc2C1=O	·	·	·	·	4	·
SMILES	DAX1 StAR inh	Wnt bcat act	hgDAF-12 ag	ssDAF12 agonist	esBAF inh	hcDAF12 agonist
Cc1cccc(-c2noc(CSc3ccccc3)n2)c1	1	-1	10	0	46*	2
CC(C)(C)c1ccc(NC(=S)NCc2cccs2)cc1	0	·	7	-1	44*	0
CC(C)NC(=O)N(C)C[C@H]1OCCCC[C@@H](C)Oc2ccc(NC(=O)c3ccncc3)cc2C(=O)N([C@@H](C)CO)C[C@@H]1C	·	·	·	·	0	·
O=C(CN1CCCCC1)Nc1nc(-c2ccccc2)cs1	0	9	1	-1	55*	0
CCCCCC(=O)OCc1ccc(C2=CC(=O)CC(C)(C)C2=O)cc1	4.2*	-2	7	-1	-1	1
CCOC(=O)N1CCC(NC(=O)c2ccc(Cl)cc2)CC1	0	3	0	-1	5	2
N#Cc1ccccc1OCC(=O)NCC1(N2CCCCC2)CCCCC1	1	-1	9	1.5*	·	3
Cc1cccc(NC(=O)CN(C)C(=O)c2ccc3ccccc3n2)c1C	3	2	4	0	·	5
C[n+]1c(/C=C/c2ccc(O)cc2)ccc2ccccc21	1	24	10	-1	62*	5
CCN(CC)C(=O)CSc1nc2ccc(NC(=O)CSc3nccn3C)cc2s1	-2	5	1	-2	78*	-2
C[C@@H]1CCCCO[C@H](CN(C)C(=O)Nc2ccc(F)cc2)[C@@H](C)CN([C@@H](C)CO)C(=O)c2cc(NC(=O)c3ccncc3)ccc2O1	·	·	·	·	4	·
COc1cccc(/C=C2\N=C3CCCCCN3C2=O)c1	0	36*	4	-1	3	-1
CC(C)c1ccc2oc(-c3ccc(NC(=O)c4ncn[nH]4)cc3)nc2c1	4.0*	·	7	-1	·	1
COc1ccc(NC(=O)c2ccccc2F)cc1Cl	2	·	11*	0	22	3
Clc1ccc(-c2nc(Cc3ccccc3Cl)no2)cc1	0	·	3	-1	32	-1
O=[N+]([O-])c1ccccc1CSc1nnc2ccccn12	2	5	8	0	63*	3
CCCNC(=O)N1[C@@H]2CN(C(=O)NC(C)C)c3ccccc3[C@@H]2[C@@H]1CO	·	·	·	·	0	·
CC(C)C#Cc1cnc2c(c1)C(=O)N([C@H](C)CO)C[C@H](C)[C@H](CN(C)C(=O)Nc1cccc(F)c1)O2	·	·	·	·	-18	·
Cn1cccc1/C=N/NC(=O)c1sc2ccccc2c1Cl	2	11	3	-1	62*	-1
COc1cccc(NC(=O)Cn2nnc(C(=O)Nc3ccccc3)c2N)c1	-1	·	2	1	·	-1
O=C(NCCSc1c(-c2ccccc2)[nH]c2ccccc12)c1cc2ccccc2oc1=O	0	-3	0	-1	3	1
CSc1nc(N)n2nc(-c3ccc(Cl)cc3)cc2n1	2	49*	9	0	?	3
CCOC(=O)Nc1cccc2ccccc12	0	0	0	-2	6	-2
